# Source: PubChem BioAssay
# Sampled rows, rich in hits. Any-hit rate of the full collection: about 1.3%.
# ADAM10 inh – inhibitors of human ADAM10; 370,000 compounds, 0.62% hits; inhibition, % at 7 µM; AID 720582; recombinant ADAM10, EDANS/DABCYL FRET peptide cleavage, 3 h;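 active = inhibition above a per-campaign cutoff equal to the mean of compounds falling between control-based bounds plus 3 SD, cut at about 20% in these data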;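 also: 0% = DMSO wells while the 100% control is not disclosed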
# GC-B act – GC-B (human) receptor activation; HEK293-GC-B cells, CNP EC30, cGMP TR-FRET; 0% at EC30 CNP, 100% saturating CNP; activation, % at 10 µM; 370,000 compounds, 0.11% hits;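 active = activation at 10 µM reaching about 35% in either raw or pattern-adjusted values, limit read from the data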
# ADAM17 inh – inhibits human ADAM17; 370,000 compounds, 0.83% hits; P78536; recombinant ADAM17, EDANS/DABCYL FRET peptide cleavage; inhibition, % at 6.95 µM; AID 720648;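 active = inhibition above the mean of compounds lying between control limits plus 3 SD, set per campaign, cut at about 8.5% in these data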;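 also: 0% = DMSO-only wells as the low control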
# GC-A act – GC-A (human) enzyme activation; P16066; HEK293 GC-A cells, cGMP TR-FRET, EC30 ANP; 0% at EC30 ANP, 100% saturating ANP; activation, % at 10 µM; 370,000 compounds, 0.14% hits; AID 1671463; in the data active = activation above about 40%
# ADAM10 confirm – human ADAM10 inhibition, confirmation. shares compounds with ADAM10 inh. AID 743208. ADAM10 QFRET peptide cleavage, EDANS fluorescence. inhibition, % at 6.95 µM. 2,100 compounds, 1% hits;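 active = inhibition above about 20% chosen separately for each screening run, limit read from the data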;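 also: 0% = DMSO wells and 100% = marimastat wells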
# ADAM17 ctr – ADAM17 inhibition, counter-screen for ADAM10 exosite hits. shares compounds with ADAM10 inh. ADAM17 QFRET peptide cleavage, EDANS fluorescence. inhibition, % at 6.95 µM. 2,100 compounds, 0.5% hits. AID 743214;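 active = mean triplicate inhibition above the solvent-only control wells' mean plus 3 SD, cut at about 12% in these data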;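 also: 0% = DMSO wells and 100% = marimastat wells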
# Active calls of the source: *; x = no result given.
SMILES,ADAM10 inh,GC-B act,ADAM17 inh,GC-A act,ADAM10 confirm,ADAM17 ctr
Cc1ccc(NC(=O)CSc2nc(NS(=O)(=O)c3ccc(C)cc3)cc(=O)[nH]2)cc1,23.0*,3.6,7.0,-1.8,7.5,1.3
C#CC1(O)CCCC2C3CCC4CC(OC(C)=O)CCC4(C)C3C(=O)CC21C (centres undefined),23.9*,-0.5,1.9,-3.8,2.2,0.1
CC(C)n1nccc1N(Cc1ccc(Cl)cc1)S(=O)(=O)c1ccccc1,28.2*,-3.9,5.8,-11.0,1.9,0.7
CCOc1ccc(NC(=O)c2ccc3c(=O)n(-c4ccc(OC)cc4OC)c(=S)[nH]c3c2)cc1,23.7*,-7.7,8.1,-3.1,1.5,0.2
N#Cc1c(-c2ccccc2)c(-c2ccccc2)n(Cc2ccco2)c1NC(=O)c1cccs1,19.8*,-4.1,6.7,-6.8,21.0*,6.9
O=C1CC(c2ccccc2Oc2cccc(Cl)c2)C(n2cncn2)C(=O)C1C1NCCc2ccccc21 (centres undefined),23.3*,2.9,0.4,-0.6,-0.5,-0.6
CCN(c1ccc(OC)cc1)S(=O)(=O)N1CCCC(C(=O)NCc2ccccc2Br)C1 (centres undefined),12.2,4.8,1.3,-2.6,x,x
COc1cccc(C(=O)NNC(=O)C(=O)Nc2ccc(C)c(Cl)c2)c1,65.2*,1.4,6.0,-5.7,33.2*,1.0
CCCn1nnc(NC(=S)NC(=O)c2ccccc2OC)n1,-6.5,-0.9,-4.0,3.0,x,x
Cc1ccc(-c2cc(-c3ccccc3[N+](=O)[O-])[nH]n2)c(O)c1,10.8,-3.7,3.7,5.4,x,x
COc1ccc(-c2csc(NC(=O)C3CSC4(C)CCC(=O)N34)n2)cc1OC (centres undefined),2.5,7.9,-2.0,1.3,x,x
C#CCN(C[C@H]1[C@H](OC(=O)NCc2ccco2)[C@H](OC(=O)NCc2ccco2)C[C@H]2C(=O)N(c3ccccc3)C(=O)[C@@H]12)S(=O)(=O)c1ccc(C)cc1,20.9*,3.0,8.0,4.1,8.3,2.0
COc1ccc(NC(=O)CSc2nc3c([nH]c4ccccc43)c(=O)n2C)cc1,56.8*,-2.6,-0.2,-0.5,4.2,0.3
CCOC1=C2CN(S(=O)(=O)c3ccc(C)cc3)[C@H](c3ccccc3)C[C@H]2n2c(=O)n(-c3ccccc3)c(=O)n2C1,1.5,-11.0,0.1,0.6,x,x
COc1ccc(CN2C[C@]3(C=C4CCCCC4n4c(=O)n(-c5ccccc5)c(=O)n43)N=C2NC(=O)c2ccccc2)c(OC)c1 (some centres undefined),31.9*,-3.2,8.1,-2.4,4.3,1.6
CCc1ccc(NC(=O)C(=O)NNC(=O)c2cccc(OC)c2)cc1,14.1,-0.3,1.4,-0.7,x,x
CC(C)Cn1c(SCC(=O)NC2CC2)nc2ccccc21,0.7,2.4,-1.0,-4.9,x,x
CSc1ccccc1NC(=O)Nc1ccc(F)c(Cl)c1,14.7,-5.4,3.0,0.9,x,x
Nc1ccc(-c2cc(N)n(-c3ccccc3)n2)cc1,4.3,-3.5,1.5,-2.9,x,x
COc1cc(OC)cc(C(=O)N[C@H](C(=O)OCC(=O)Nc2ccc(C(C)C)cc2)C(C)C)c1,20.6*,-7.1,4.1,-0.9,7.4,1.9
O=C(COC(=O)Cc1ccccc1F)NCc1ccccc1Cl,-10.6,3.2,-2.2,-1.4,x,x
COC(=O)[C@]12C[C@H](CC(=O)N3CCC(c4ccccc4)CC3)C(=O)N(Cc3ccccc3)C1=C[C@H](COCc1ccccc1)O[C@@H]2C,23.9*,-1.1,8.1,-1.4,4.7,1.3
COc1ccc([C@H]2CC(=O)C=C(c3ccc(C)c(F)c3)C2)cc1,7.3,-0.6,0.9,0.8,x,x
N#Cc1c(NC(=O)CCn2cnc3ccccc3c2=O)oc(-c2ccccc2)c1-c1ccccc1,20.1*,-10.3,6.5,-8.3,15.9,5.7
CCN1C(=O)[C@H]2[C@@H](c3ccc(-c4ccccc4)cc3)N[C@@](C)(C(=O)OC)[C@H]2C1=O,7.6,4.8,-3.5,0.7,x,x
SMILES,ADAM10 inh,GC-B act,ADAM17 inh,GC-A act,ADAM10 confirm,ADAM17 ctr
CC(C)CC1C(=O)N(Cc2cn(CC3CCCCC3)nn2)CCS(=O)(=O)N1Cc1ccc(-c2cccc(CO)c2)cc1 (centres undefined),24.6*,0.3,7.0,-2.6,2.8,2.2
COC(=O)c1sc2ccccc2c1-n1cccc1C(=O)C(=O)Nc1ccc(OC)cc1,21.9*,-9.0,8.3,-9.3,4.6,2.5
Cc1cc(Cl)ccc1NC(=O)CN1CCC(C(O)(c2ccccc2)c2ccccc2)CC1,26.2*,-2.9,8.7*,-7.7,2.4,1.5
COc1cc(OC)cc(C(=O)NCC(=O)NCCN2C(=O)S/C(=C\c3ccc4c(c3)OCO4)C2=O)c1,-8.9,-8.9,-0.2,-12.9,x,x
Cc1ccc(C(=S)NCS(=O)(=O)c2ccc(C)cc2)cc1,26.4*,-1.0,6.7,3.0,21.4*,6.6
Cc1nn(CCCC(=O)NCCc2ccccc2)c(C)c1[N+](=O)[O-],-1.8,1.1,-2.5,0.5,x,x
S=c1[nH]nc(COc2ccccc2)n1/N=C/C=C/c1ccccc1,-0.9,-5.1,3.0,-2.8,x,x
Cc1cc(C(=O)OC(C(=O)Nc2ccc(C)c(Cl)c2)c2ccccc2)c(C)o1 (centres undefined),22.3*,4.6,7.4,0.1,5.0,3.3
COC(=O)c1cc(S(=O)(=O)Nc2cccc(-c3ccno3)c2)c[nH]1,-9.2,-4.1,-3.0,0.4,x,x
Cn1c(N=Nc2ccccc2)nc2ccccc21,21.6*,-6.6,7.7,-0.9,1.6,-0.5
CCOc1ccc(NS(=O)(=O)c2cc(C(=O)N3CCCC3)ccc2Cl)cc1,-1.6,0.3,3.8,-5.3,x,x
Cc1ccc(S(=O)(=O)N2CCN(CCc3ccccc3)CC2)c(C)c1,-1.2,3.8,0.6,-2.1,x,x
O=C(c1ccccc1I)N1CCC(Oc2cccnc2)CC1,-6.5,-0.3,0.0,3.8,x,x
COc1cccc(N2CCN(S(=O)(=O)c3cn(C)cn3)CC2)c1,10.6,3.1,-4.2,2.6,x,x
O=C(c1nc(SCc2ccc([N+](=O)[O-])cc2)n2ccccc12)C(F)(F)F,-2.4,1.2,-1.0,-1.7,x,x
C=CC[C@H](CC(=O)N(CCO)Cc1ccccc1)C(=O)N[C@@H](C)COC(=O)[C@@H](CC=C)Cc1ccc(F)cc1,-4.2,-4.4,-1.2,0.6,x,x
CCOc1ccc(NC(=S)Nc2cc(-c3ccccc3)[nH]n2)cc1,23.1*,2.5,3.6,4.3,6.0,1.1
CC(C)(C)c1ccc(Cn2nnc3c(=O)[nH]c(C4CCCN(C(=O)c5cccs5)C4)nc32)cc1 (centres undefined),23.9*,-2.4,7.8,-1.5,0.9,0.3
COc1ccc2c(c1)C[C@]1(C)c3ccccc3C(=O)N(Cc3ccccc3)[C@H]21,25.9*,-16.1,5.0,-14.6,3.1,1.1
